From the supplement of paper PMC6555819 come the findings set out here.

For the first experiment, the system named is PPARg:RXRa DBDmut IVT, anti-RXR (DBD mutation: RXRa K156A/R161A, NR concentration 270 nM, RXRa partner concentration 90 nM). Description: PBM binding z-score (relative to random genomic background probes); higher = stronger binding; sequences stand for … in GC…GCGATTGACAGCGTAGAATGAAGG
An outline of the steps:
(§1)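 Probes were double-stranded and carried 34-nt variable regions with direct-repeat seeds, single-nucleotide variants, half-site ablations and random human genomic background sequences, printed on custom Agilent 4×180K protein-binding microarrays. Arrays were incubated 1 h with ligand-free nuclear receptor dimers in PBS pH 7.4, 2% milk, 0.02% Triton X-100, 1 mM DTT, 0.2 mg/mL BSA and 0.4 mg/ml salmon testes DNA. Antibodies against each partner (one per run) detected binding, and scanned fluorescence was regression-normalized. Binding z-scores use the random background probes as reference.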
In turn, TTACCATGGTGAGCTGAGGTCGTTGATCCAACTC registered a PBM binding z-score of -0.23.
In the case of CAGCCTAGGTCAGGGCCAGTAAAGGAGGAACGTT, the PBM binding z-score came to 1.26.
Take TCTTGTAGATCAATAGAGTTTAAGAAAGTGCGCT: the PBM binding z-score amounted to 1.58.
Take TCGAGGAGGTTACCAATGGGGCATTCAGCTTTCT: the PBM binding z-score stood at 1.15.
Turning to CGTCCAAGGTCAGAGATGTCAGTGAATGCCGAGT, the PBM binding z-score is 2.09.
Sequence CACACTAGGTCACGAAAGGTCAAAGTCGAATGAC gave a PBM binding z-score of 7.74.
Sequence GATACAGGGTCAGCTAGAGGCAAGAGTATGGAAA gave a PBM binding z-score of 0.7.
CGAACTAGGTCACAACAGGACAGTGAAGGATGAT returned a PBM binding z-score of 8.41.
Sequence ATATGTAGGTTTAGGGTCATTCAGGTTGGTTCGC had a PBM binding z-score of 2.89.
CCGACTGGGGCAAGGTTAGCATAACGCACAGCCA had a PBM binding z-score of 2.73.
For the sequence CGTCCAAGGTCATCGGAGGTCAGTGAAGACAGAT, the PBM binding z-score came to 3.14.
In the case of TCTCGGAGGACACGAAAGGTCAGAGTTCGACATC, the PBM binding z-score turned out to be 1.62.
Take CCTACTGGCCCACGAAAGGTCATTGATTCAGTGA: the PBM binding z-score is -0.126.
Same read-out and setting: as for TCATATAGGTAAAGGCGAAAGTCGAACGATATGA, the figure is 3.49.
Still for that read-out and setting: the same measure for CAAACTAGGTCAGAGAGGTCAAAGTCCGTGCGTA: 7.7; for TAGCCTAGGTCAGATCGGGCCAGTATCCGCTATA: 0.546.
Consider CTCGAAAGGCCGGTTGAGGTGAGTATACGGATAA, for which the PBM binding z-score was -0.491.

The test system of another experiment is PPARg:RXRa IVT, anti-PPARg (NR concentration 270 nM, RXRa partner concentration 90 nM). Described as above. A digest of the protocol: as §1
As for AGTCGAAGTTCACTAGGTAACGTAAGATTCAGCT, the PBM binding z-score turned out to be 3.45.
As to GCTAGTTGGTCCGTAAAAGGTCACACACCGGTCG, the PBM binding z-score was 1.86.
Sequence CGAACTAGGTCAGAACAGGACAGTGAAGGATGAT had a PBM binding z-score of 6.92.
Same read-out and setting: as for CGAAATAGGTCAGAACAGGACAGTGAAGGATGAT, the figure is 6.4; as for TAGCCTAGGTCATTCTGGGGCCAGTATAGAAAGC, 2.77; as for ATACCAAGGTGATCGTGACGTCGTTGATACTAAC, 1.2.
In turn, CGTCCAAGGTCAAGGTTAGTGAAAGAGACTCGAA came in with a PBM binding z-score of 3.79.
Turning to TCGAGTAGGTTAGTCGGGGGATTCAGCCAACATA, the PBM binding z-score is 3.13.
Sequence GCTCGGAGGGCAAGGTCAGAGCTTTGTCCGTAGA came in with a PBM binding z-score of 1.11.
Regarding CCGAGTAGGTTATGGGGCATTCATGCAACGGTGA, the PBM binding z-score turned out to be 3.49.
The sequence ACTAGCAGTCCAAGGGTCACTCAAGATTAGTCCG registered a PBM binding z-score of 1.77.
Take ATCGAAAGGTCCTGAGGTGAGTATACAGAAAGGC: the PBM binding z-score was 0.777.
The sequence AGTCAAAGTTCACTTGGTAACGTAAGATTCAGCT returned a PBM binding z-score of 2.42.
The sequence TCTAGCACGCCAGAGGGTCACTCAAGAGGTACGG came in with a PBM binding z-score of 0.0659.
For the sequence CCAACTAGGTCAAGGTCAAAGTCGGTTTGTGCCA, the PBM binding z-score worked out at 8.03.
TCAGACAGGTGAAGGTAACACAGGTACGCAGTCG returned a PBM binding z-score of 1.37.
Sequence TTACCAAGGTGAGCTGAGGTCGTCGATCCAACTC showed a PBM binding z-score of 2.1.
In turn, TCATATAGGTAAATGCTAGGTGAGAGTCCGATCT came in with a PBM binding z-score of 2.57.
Take TCTTGTAGATTAAAGGTTAAGAAAGCCGAAGCCT: the PBM binding z-score is 2.24.
The sequence TCAGACAGGTGCAGGTAACTCAGGTACGCAGTCG registered a PBM binding z-score of -0.017.
For CGTCAAAGTTCAACTAAAGTAACGTAAAGCACGC, the PBM binding z-score came out at 2.
AATACAGGGTCACTAGGCCAGACTAGGTACGAAT: the PBM binding z-score is 5.9.
Sequence TTACCATGGTGAGCTGAGGTCGTTGATCCAACTC returned a PBM binding z-score of 0.397.
Sequence CAGCCTAGGTCAGGGCCAGTAAAGGAGGAACGTT came in with a PBM binding z-score of 1.51.
Regarding TCTTGTAGATCAATAGAGTTTAAGAAAGTGCGCT, the PBM binding z-score came out at 0.625.
The sequence TCGAGGAGGTTACCAATGGGGCATTCAGCTTTCT showed a PBM binding z-score of 1.
CGTCCAAGGTCAGAGATGTCAGTGAATGCCGAGT displayed a PBM binding z-score of 2.19.
CACACTAGGTCACGAAAGGTCAAAGTCGAATGAC: the PBM binding z-score was determined as 8.37.
Still for that read-out and setting: as for GATACAGGGTCAGCTAGAGGCAAGAGTATGGAAA, the figure is 2.39.
The same measure, in the same setting: the same measure for CGAACTAGGTCACAACAGGACAGTGAAGGATGAT: 8.69.
ATATGTAGGTTTAGGGTCATTCAGGTTGGTTCGC gave a PBM binding z-score of 3.81.
With CCGACTGGGGCAAGGTTAGCATAACGCACAGCCA, the PBM binding z-score came to 2.99.
Turning to CGTCCAAGGTCATCGGAGGTCAGTGAAGACAGAT, the PBM binding z-score turned out to be 4.14.
The same measure, in the same setting: as for TCTCGGAGGACACGAAAGGTCAGAGTTCGACATC, the figure is 1.81; as for CCTACTGGCCCACGAAAGGTCATTGATTCAGTGA, 0.861; as for TCATATAGGTAAAGGCGAAAGTCGAACGATATGA, 2.3.
Turning to CAAACTAGGTCAGAGAGGTCAAAGTCCGTGCGTA, the PBM binding z-score turned out to be 8.02.
On the same count and under the same terms, as for TAGCCTAGGTCAGATCGGGCCAGTATCCGCTATA, the figure is 1.41; as for CTCGAAAGGCCGGTTGAGGTGAGTATACGGATAA, -0.359.

Another experiment concerns PPARg DBDmut:RXRa IVT, anti-PPARg (DBD mutation: PPARg1 K132A/R137A, NR concentration 270 nM, RXRa partner concentration 90 nM). The description is as above. A digest of the protocol:
as §1
AGTCGAAGTTCACTAGGTAACGTAAGATTCAGCT showed a PBM binding z-score of 0.653.
Regarding GCTAGTTGGTCCGTAAAAGGTCACACACCGGTCG, the PBM binding z-score was 0.724.
Consider CGAACTAGGTCAGAACAGGACAGTGAAGGATGAT, for which the PBM binding z-score was found to be 1.26.
On to CGAAATAGGTCAGAACAGGACAGTGAAGGATGAT, for which the PBM binding z-score was 1.62.
TAGCCTAGGTCATTCTGGGGCCAGTATAGAAAGC gave a PBM binding z-score of 0.208.
ATACCAAGGTGATCGTGACGTCGTTGATACTAAC: the PBM binding z-score was 0.681.
The same measure, in the same setting: the same measure for CGTCCAAGGTCAAGGTTAGTGAAAGAGACTCGAA: 0.923; for TCGAGTAGGTTAGTCGGGGGATTCAGCCAACATA: 3.86; for GCTCGGAGGGCAAGGTCAGAGCTTTGTCCGTAGA: -2.58.
CCGAGTAGGTTATGGGGCATTCATGCAACGGTGA had a PBM binding z-score of -0.836.
On to ACTAGCAGTCCAAGGGTCACTCAAGATTAGTCCG, for which the PBM binding z-score is 0.198.
The same measure, in the same setting: as for ATCGAAAGGTCCTGAGGTGAGTATACAGAAAGGC, the figure is 0.834.
Turning to AGTCAAAGTTCACTTGGTAACGTAAGATTCAGCT, the PBM binding z-score came to 1.28.
TCTAGCACGCCAGAGGGTCACTCAAGAGGTACGG: the PBM binding z-score was -0.875.
CCAACTAGGTCAAGGTCAAAGTCGGTTTGTGCCA gave a PBM binding z-score of 1.26.
In turn, TCAGACAGGTGAAGGTAACACAGGTACGCAGTCG showed a PBM binding z-score of -0.146.
Still for that read-out and setting: as for TTACCAAGGTGAGCTGAGGTCGTCGATCCAACTC, the figure is -0.228.
In turn, TCATATAGGTAAATGCTAGGTGAGAGTCCGATCT came in with a PBM binding z-score of 0.808.
In turn, TCTTGTAGATTAAAGGTTAAGAAAGCCGAAGCCT returned a PBM binding z-score of 0.866.
As for TCAGACAGGTGCAGGTAACTCAGGTACGCAGTCG, the PBM binding z-score is -0.24.
CGTCAAAGTTCAACTAAAGTAACGTAAAGCACGC registered a PBM binding z-score of 1.4.
For the sequence AATACAGGGTCACTAGGCCAGACTAGGTACGAAT, the PBM binding z-score amounted to 3.19.
The sequence TTACCATGGTGAGCTGAGGTCGTTGATCCAACTC registered a PBM binding z-score of -0.517.
The sequence CAGCCTAGGTCAGGGCCAGTAAAGGAGGAACGTT returned a PBM binding z-score of -1.63.
For the sequence TCTTGTAGATCAATAGAGTTTAAGAAAGTGCGCT, the PBM binding z-score was 0.851.
Same read-out and setting: the same measure for TCGAGGAGGTTACCAATGGGGCATTCAGCTTTCT: -0.386.
The sequence CGTCCAAGGTCAGAGATGTCAGTGAATGCCGAGT yielded a PBM binding z-score of -0.242.
Take CACACTAGGTCACGAAAGGTCAAAGTCGAATGAC: the PBM binding z-score worked out at 3.1.
On the same count and under the same terms, the same measure for GATACAGGGTCAGCTAGAGGCAAGAGTATGGAAA: -0.415; for CGAACTAGGTCACAACAGGACAGTGAAGGATGAT: 2.32.
ATATGTAGGTTTAGGGTCATTCAGGTTGGTTCGC came in with a PBM binding z-score of 1.35.
Sequence CCGACTGGGGCAAGGTTAGCATAACGCACAGCCA gave a PBM binding z-score of -1.11.
Still for that read-out and setting: the same measure for CGTCCAAGGTCATCGGAGGTCAGTGAAGACAGAT: 0.99.
For the sequence TCTCGGAGGACACGAAAGGTCAGAGTTCGACATC, the PBM binding z-score is -0.309.
On to CCTACTGGCCCACGAAAGGTCATTGATTCAGTGA, for which the PBM binding z-score is -0.814.
Turning to TCATATAGGTAAAGGCGAAAGTCGAACGATATGA, the PBM binding z-score stood at 1.22.
With CAAACTAGGTCAGAGAGGTCAAAGTCCGTGCGTA, the PBM binding z-score was 1.22.
TAGCCTAGGTCAGATCGGGCCAGTATCCGCTATA came in with a PBM binding z-score of -0.474.
In turn, CTCGAAAGGCCGGTTGAGGTGAGTATACGGATAA displayed a PBM binding z-score of -0.611.
